What was measured:
[1] = target: Calcium/calmodulin-dependent protein kinase type 1 (Homo sapiens) (UniProt Q14012); conditions: at 10 µM
[2] = target: Calcium/calmodulin-dependent protein kinase type II subunit beta (Homo sapiens) (UniProt Q13554); conditions: at 1 µM
[3] = target: Calcium/calmodulin-dependent protein kinase type II subunit beta (Homo sapiens) (UniProt Q13554); conditions: at 10 µM
[4] = target: Calcium/calmodulin-dependent protein kinase type II subunit gamma (Homo sapiens) (UniProt Q13555); conditions: at 1 µM
[5] = target: Calcium/calmodulin-dependent protein kinase type II subunit gamma (Homo sapiens) (UniProt Q13555); conditions: at 10 µM
[6] = target: Calcium/calmodulin-dependent protein kinase type II subunit delta (Homo sapiens) (UniProt Q13557); conditions: at 1 µM
[7] = target: Calcium/calmodulin-dependent protein kinase type II subunit delta (Homo sapiens) (UniProt Q13557); conditions: at 10 µM
[8] = target: T1, Calcium/calmodulin-dependent protein kinase type IV (Homo sapiens) (UniProt Q16566); conditions: at 1 µM
T1 sequence (whole entry): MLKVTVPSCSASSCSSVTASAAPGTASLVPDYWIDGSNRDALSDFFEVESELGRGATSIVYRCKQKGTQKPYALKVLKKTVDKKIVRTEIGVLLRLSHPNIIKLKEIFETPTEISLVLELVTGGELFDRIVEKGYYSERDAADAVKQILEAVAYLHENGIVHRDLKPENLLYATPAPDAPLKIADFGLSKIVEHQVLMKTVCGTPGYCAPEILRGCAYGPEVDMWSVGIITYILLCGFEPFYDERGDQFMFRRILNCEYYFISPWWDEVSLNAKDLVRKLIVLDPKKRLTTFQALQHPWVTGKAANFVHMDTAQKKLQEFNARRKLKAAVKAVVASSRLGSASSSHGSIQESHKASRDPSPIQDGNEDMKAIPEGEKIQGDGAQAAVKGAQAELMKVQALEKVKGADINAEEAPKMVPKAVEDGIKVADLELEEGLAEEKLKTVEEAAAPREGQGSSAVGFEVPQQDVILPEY

[9] = target: T1, Calcium/calmodulin-dependent protein kinase type IV (Homo sapiens); conditions: at 10 µM
[10] = target: Death-associated protein kinase 1 (Homo sapiens) (UniProt P53355); conditions: at 10 µM
[11] = target: Death-associated protein kinase 2 (Homo sapiens) (UniProt Q9UIK4); conditions: at 1 µM
[12] = target: T2, Serine/threonine-protein kinase DCLK2 (Homo sapiens) (UniProt Q8N568); conditions: at 10 µM
T2 sequence (whole entry): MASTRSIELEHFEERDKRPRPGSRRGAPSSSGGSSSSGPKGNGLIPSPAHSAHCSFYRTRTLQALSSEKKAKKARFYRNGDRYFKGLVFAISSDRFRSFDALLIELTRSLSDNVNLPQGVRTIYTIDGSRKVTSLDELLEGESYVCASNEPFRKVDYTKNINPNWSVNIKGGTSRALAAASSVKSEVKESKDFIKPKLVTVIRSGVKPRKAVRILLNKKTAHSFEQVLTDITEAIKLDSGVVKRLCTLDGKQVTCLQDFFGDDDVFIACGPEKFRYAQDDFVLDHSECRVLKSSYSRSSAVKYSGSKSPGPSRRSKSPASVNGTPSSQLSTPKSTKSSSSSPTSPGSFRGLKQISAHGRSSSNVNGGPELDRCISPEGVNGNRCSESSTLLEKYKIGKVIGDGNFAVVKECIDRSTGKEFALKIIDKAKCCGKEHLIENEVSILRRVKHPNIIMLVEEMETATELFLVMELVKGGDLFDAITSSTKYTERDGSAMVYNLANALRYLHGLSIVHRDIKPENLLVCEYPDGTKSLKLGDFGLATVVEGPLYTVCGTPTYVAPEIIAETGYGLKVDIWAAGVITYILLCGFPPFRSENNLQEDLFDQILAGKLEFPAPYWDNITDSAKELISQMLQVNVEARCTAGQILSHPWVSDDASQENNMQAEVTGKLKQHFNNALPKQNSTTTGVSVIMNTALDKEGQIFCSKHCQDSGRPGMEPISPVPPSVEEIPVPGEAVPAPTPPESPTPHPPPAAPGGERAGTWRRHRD

[13] = target: T3, Discoidin domain-containing receptor 2 (Homo sapiens) (UniProt Q16832); conditions: at 1 µM
T3 sequence (whole entry): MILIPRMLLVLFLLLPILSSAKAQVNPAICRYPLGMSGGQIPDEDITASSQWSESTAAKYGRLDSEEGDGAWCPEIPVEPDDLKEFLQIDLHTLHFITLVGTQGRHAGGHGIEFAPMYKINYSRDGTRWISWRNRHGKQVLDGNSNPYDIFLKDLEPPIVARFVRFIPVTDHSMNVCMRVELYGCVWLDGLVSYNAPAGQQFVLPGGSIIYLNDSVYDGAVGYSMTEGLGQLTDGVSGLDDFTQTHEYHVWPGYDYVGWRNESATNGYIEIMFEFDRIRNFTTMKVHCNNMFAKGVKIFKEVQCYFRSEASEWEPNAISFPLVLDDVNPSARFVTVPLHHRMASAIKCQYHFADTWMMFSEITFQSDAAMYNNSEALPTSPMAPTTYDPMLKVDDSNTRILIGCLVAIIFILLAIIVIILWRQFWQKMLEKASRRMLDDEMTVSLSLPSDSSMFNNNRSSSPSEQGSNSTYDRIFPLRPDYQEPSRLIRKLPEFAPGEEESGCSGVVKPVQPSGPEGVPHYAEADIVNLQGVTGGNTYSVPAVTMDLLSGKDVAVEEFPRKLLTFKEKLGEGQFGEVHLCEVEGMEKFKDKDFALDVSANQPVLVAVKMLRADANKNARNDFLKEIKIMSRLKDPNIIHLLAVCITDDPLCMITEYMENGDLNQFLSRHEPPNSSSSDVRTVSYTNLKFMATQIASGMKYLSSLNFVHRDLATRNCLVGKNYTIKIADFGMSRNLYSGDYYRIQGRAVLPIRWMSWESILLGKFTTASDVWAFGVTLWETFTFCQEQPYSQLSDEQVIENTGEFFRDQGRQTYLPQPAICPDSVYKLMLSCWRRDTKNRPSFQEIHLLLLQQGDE

[14] = target: T3, Discoidin domain-containing receptor 2 (Homo sapiens); conditions: at 10 µM
[15] = target: T4, Myotonin-protein kinase (Homo sapiens) (UniProt Q09013); conditions: at 1 µM
T4 sequence (whole entry): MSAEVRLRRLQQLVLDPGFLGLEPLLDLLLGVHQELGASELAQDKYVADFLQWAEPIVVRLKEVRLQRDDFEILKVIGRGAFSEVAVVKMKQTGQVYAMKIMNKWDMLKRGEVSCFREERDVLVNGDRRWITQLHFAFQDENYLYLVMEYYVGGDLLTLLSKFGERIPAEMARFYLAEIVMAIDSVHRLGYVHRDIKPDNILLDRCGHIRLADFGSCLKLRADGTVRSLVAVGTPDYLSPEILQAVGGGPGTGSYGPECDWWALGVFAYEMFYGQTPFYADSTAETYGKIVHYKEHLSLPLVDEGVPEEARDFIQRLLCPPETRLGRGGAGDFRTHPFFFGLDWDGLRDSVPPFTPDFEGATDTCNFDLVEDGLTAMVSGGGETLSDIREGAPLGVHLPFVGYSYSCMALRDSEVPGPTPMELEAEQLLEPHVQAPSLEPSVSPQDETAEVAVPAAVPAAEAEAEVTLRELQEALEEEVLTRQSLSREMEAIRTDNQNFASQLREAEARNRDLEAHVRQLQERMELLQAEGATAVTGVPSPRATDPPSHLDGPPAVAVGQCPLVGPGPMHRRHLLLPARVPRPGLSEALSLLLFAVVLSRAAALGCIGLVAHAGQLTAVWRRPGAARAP

[16] = target: T4, Myotonin-protein kinase (Homo sapiens); conditions: at 10 µM
[17] = target: Calcium/calmodulin-dependent protein kinase type 1 (Homo sapiens) (UniProt Q14012); conditions: at 1 µM
[18] = target: Death-associated protein kinase 2 (Homo sapiens) (UniProt Q9UIK4); conditions: at 10 µM
[19] = target: T2, Serine/threonine-protein kinase DCLK2 (Homo sapiens); conditions: at 1 µM
[20] = target: T5, Serine/threonine-protein kinase 17A (Homo sapiens) (UniProt Q9UEE5); conditions: at 1 µM
T5 sequence (whole entry): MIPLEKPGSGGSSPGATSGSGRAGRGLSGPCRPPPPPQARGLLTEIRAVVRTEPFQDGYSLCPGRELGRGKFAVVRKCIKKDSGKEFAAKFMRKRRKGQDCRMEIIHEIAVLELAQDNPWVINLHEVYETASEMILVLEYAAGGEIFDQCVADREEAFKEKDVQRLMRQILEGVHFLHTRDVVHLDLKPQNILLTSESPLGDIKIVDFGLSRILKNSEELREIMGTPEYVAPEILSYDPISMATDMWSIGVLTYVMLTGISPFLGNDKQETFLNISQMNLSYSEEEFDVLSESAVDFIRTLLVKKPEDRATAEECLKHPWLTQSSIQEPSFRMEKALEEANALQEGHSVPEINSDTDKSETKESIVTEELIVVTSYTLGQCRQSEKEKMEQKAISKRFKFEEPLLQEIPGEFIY

Sequence of Calcium/calmodulin-dependent protein kinase type II subunit beta (Homo sapiens) (Q13554 whole entry): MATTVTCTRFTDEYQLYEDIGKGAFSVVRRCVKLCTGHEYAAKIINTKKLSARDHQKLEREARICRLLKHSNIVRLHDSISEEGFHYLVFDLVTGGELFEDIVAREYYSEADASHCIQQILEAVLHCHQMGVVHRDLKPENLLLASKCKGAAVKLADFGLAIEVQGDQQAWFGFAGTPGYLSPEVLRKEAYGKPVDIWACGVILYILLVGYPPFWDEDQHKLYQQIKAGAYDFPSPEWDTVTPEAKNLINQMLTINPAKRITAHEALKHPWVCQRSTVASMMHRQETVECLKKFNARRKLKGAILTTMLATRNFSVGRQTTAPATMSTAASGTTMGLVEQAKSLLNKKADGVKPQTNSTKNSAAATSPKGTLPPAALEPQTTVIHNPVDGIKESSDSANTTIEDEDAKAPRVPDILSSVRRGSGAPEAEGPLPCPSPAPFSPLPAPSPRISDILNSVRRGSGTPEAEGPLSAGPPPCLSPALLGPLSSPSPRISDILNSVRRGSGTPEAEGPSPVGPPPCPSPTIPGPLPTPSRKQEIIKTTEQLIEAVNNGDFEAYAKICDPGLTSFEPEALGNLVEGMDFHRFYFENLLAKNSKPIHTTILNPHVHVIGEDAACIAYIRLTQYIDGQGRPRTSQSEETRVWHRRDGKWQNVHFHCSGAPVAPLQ
Sequence of Calcium/calmodulin-dependent protein kinase type 1 (Homo sapiens) (Q14012 whole entry, looked up): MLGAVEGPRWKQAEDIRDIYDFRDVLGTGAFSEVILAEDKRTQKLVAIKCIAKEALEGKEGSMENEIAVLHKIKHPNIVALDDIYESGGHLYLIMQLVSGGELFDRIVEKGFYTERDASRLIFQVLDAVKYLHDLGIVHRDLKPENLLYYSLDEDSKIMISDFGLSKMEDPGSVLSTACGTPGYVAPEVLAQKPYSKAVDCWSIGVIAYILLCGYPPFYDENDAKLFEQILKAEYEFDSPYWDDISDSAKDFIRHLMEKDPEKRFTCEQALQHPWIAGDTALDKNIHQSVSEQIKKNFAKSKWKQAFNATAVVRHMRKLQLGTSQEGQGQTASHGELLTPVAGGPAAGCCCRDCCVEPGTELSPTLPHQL
Sequence of Calcium/calmodulin-dependent protein kinase type II subunit delta (Homo sapiens) (Q13557 whole entry): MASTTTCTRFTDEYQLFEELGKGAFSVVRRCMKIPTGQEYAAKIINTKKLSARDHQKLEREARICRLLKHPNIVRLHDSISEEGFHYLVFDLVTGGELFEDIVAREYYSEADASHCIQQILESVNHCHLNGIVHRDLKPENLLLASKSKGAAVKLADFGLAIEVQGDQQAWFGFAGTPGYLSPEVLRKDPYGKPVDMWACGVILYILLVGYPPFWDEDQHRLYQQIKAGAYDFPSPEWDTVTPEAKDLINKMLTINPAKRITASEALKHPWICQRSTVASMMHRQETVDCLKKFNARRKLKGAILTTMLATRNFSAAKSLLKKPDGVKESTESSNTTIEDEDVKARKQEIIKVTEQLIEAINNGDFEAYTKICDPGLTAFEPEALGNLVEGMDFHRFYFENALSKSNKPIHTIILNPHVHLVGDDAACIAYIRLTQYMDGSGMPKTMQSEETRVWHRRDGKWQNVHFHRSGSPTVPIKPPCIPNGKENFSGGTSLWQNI
Sequence of Calcium/calmodulin-dependent protein kinase type II subunit gamma (Homo sapiens) (Q13555 whole entry): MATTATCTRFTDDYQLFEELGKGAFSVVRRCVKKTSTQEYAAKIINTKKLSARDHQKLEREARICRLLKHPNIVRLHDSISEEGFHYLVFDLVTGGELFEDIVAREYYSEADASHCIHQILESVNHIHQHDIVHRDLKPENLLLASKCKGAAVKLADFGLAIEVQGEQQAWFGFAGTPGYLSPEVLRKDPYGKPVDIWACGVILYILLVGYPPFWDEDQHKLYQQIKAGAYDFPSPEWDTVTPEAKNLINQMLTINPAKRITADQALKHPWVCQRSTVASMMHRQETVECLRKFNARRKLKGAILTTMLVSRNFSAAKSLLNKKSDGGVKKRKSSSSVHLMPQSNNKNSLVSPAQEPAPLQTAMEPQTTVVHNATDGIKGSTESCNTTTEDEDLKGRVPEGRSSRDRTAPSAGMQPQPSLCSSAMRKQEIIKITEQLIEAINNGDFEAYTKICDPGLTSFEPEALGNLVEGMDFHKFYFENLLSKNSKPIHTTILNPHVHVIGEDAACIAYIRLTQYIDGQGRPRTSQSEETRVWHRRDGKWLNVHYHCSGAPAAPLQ
Sequence of Death-associated protein kinase 2 (Homo sapiens) (Q9UIK4 whole entry, looked up): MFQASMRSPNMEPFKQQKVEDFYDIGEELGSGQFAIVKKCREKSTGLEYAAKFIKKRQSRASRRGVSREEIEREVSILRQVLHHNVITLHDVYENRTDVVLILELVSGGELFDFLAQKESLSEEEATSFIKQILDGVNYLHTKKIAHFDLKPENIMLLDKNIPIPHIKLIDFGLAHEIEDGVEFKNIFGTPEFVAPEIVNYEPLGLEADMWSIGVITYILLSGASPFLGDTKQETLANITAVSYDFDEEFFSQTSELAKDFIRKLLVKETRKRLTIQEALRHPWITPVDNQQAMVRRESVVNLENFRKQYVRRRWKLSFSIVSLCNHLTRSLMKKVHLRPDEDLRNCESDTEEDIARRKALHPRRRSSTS
Sequence of Death-associated protein kinase 1 (Homo sapiens) (P53355 whole entry, looked up): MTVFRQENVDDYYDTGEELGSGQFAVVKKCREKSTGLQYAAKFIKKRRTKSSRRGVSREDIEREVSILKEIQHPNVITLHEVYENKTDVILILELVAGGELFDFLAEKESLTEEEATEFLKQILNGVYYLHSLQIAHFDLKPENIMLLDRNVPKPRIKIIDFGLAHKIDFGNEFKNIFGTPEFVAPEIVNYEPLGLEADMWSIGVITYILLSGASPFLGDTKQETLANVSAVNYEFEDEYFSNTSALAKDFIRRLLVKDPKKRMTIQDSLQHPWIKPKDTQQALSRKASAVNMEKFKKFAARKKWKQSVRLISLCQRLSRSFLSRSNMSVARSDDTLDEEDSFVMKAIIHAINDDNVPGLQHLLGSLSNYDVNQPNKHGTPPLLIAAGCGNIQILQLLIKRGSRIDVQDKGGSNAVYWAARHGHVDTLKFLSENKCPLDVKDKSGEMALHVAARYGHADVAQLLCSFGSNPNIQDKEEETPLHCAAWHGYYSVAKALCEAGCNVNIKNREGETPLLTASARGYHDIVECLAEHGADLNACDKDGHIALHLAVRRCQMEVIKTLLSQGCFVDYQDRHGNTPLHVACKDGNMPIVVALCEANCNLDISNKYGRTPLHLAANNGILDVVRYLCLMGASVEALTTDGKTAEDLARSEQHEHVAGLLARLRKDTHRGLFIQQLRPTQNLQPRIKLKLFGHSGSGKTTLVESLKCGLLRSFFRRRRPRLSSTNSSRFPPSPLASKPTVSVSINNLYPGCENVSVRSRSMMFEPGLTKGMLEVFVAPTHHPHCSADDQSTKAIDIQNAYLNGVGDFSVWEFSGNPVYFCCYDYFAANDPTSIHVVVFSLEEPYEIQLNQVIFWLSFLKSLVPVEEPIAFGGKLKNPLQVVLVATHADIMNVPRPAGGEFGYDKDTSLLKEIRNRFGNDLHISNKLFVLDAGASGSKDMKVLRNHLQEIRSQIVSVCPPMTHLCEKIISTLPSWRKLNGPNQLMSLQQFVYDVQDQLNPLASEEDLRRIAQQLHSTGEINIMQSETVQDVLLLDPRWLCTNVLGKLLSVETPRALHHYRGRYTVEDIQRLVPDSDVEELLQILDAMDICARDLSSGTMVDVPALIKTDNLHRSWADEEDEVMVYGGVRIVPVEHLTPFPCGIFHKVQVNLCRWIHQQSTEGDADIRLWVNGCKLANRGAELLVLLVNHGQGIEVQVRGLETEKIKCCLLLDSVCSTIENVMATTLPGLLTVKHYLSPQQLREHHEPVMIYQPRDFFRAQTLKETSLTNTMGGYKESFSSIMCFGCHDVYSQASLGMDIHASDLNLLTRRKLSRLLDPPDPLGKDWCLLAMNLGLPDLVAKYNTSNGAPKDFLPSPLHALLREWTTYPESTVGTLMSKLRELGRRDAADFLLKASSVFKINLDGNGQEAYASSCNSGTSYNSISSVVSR

Row | Structure (SMILES) | residual activity [1] | residual activity [2] | residual activity [3] | residual activity [4] | residual activity [5] | residual activity [6] | residual activity [7] | residual activity [8] | residual activity [9] | residual activity [10] | residual activity [11] | residual activity [12] | residual activity [13] | residual activity [14] | residual activity [15] | residual activity [16] | residual activity [17] | residual activity [18] | residual activity [19] | residual activity [20]
1 | c1ccc(-c2n[nH]cc2-c2ccnc3ccccc23)nc1 | 83% | 96% | 68% | 94% | 69% | 96% | 80% | 139% | 78% | 88% | 103% | 101% | 102% | 98% | 127% | 140% | – | – | – | –
2 | Nc1nc(Nc2ccc(S(N)(=O)=O)cc2)nn1C(=S)Nc1c(F)cccc1F | 17% | 5% | -1% | 2% | 0% | 0% | 0% | – | – | – | 84% | 2% | 74% | 28% | 122% | 31% | 66% | 43% | 13% | 1%
3 | Nc1cccc(-c2cc3c(Oc4cccc(O)c4)ncnc3[nH]2)c1 | 66% | 75% | 23% | 40% | 10% | 42% | 10% | – | – | 101% | 102% | 78% | 23% | 4% | 98% | 84% | 88% | 91% | 104% | 82%
4 | Cn1cc(/C=C2\C(=O)Nc3ccc(S(N)(=O)=O)cc32)c2ccccc21 | 12% | 65% | 58% | 23% | -1% | 23% | 7% | 120% | 62% | 85% | 92% | 77% | 94% | 99% | 80% | 120% | 54% | 94% | 97% | 22%
5 | COc1cc2ncnc(Nc3ccc(O)c(Br)c3)c2cc1OC | 61% | 73% | 62% | 68% | 18% | 79% | 28% | 122% | 67% | 76% | – | 96% | 90% | 55% | 105% | 116% | 104% | 77% | 73% | 77%
6 | O=C1NC(=O)c2c1c1c3ccccc3[nH]c1c1[nH]c3cc(Br)ccc3c21 | 70% | 92% | 66% | 18% | 21% | 15% | 18% | 103% | 99% | 92% | 98% | 96% | 101% | 98% | 115% | 97% | 89% | 71% | 83% | 67%
7 | Cc1cc2ncc(-c3ccccc3)nc2cc1C | 89% | 101% | 92% | – | 94% | – | 81% | 108% | 100% | 88% | 99% | 67% | 102% | 90% | 97% | 135% | – | – | 95% | 70%
8 | Oc1c2ccccc2c2c3c(cccc13)N=N2 | 32% | – | – | 37% | 8% | 43% | 8% | 73% | 24% | 68% | 87% | 51% | 93% | 92% | – | 68% | 77% | 43% | 116% | 6%
9 | O=Nc1c(-c2c(O)[nH]c3ccccc23)[nH]c2ccccc12 | 21% | 33% | 11% | 12% | 1% | 10% | 2% | 66% | 10% | 67% | 73% | 74% | 94% | 87% | 109% | 83% | 72% | 23% | 119% | 6%
10 | c1ccc2c(-c3ccncc3)c[nH]c2c1 | 84% | 47% | 10% | 79% | 26% | – | 30% | – | 90% | 91% | 100% | 98% | – | 97% | 147% | 132% | 106% | – | 75% | 102%
11 | O=c1c2ccccc2[nH]c(=S)n1CCN1CCC(=C(c2ccc(F)cc2)c2ccc(F)cc2)CC1 | 113% | 102% | 79% | 115% | 100% | 105% | 91% | 108% | 95% | 62% | 109% | 79% | 104% | 87% | 105% | 108% | 110% | 104% | 91% | 71%
12 | Cc1cc(Nc2nc(-c3ccccc3)nc3ccccc23)n[nH]1 | 13% | – | 42% | 60% | 16% | 63% | 20% | 47% | 15% | 17% | 56% | 69% | 71% | 41% | 111% | 79% | 61% | 11% | 99% | 42%
13 | O=C1Nc2ccc(Br)cc2/C1=C\c1cc2c([nH]1)CCCC2 | – | 72% | 69% | 20% | 16% | 18% | 20% | 135% | – | – | – | – | 110% | – | 115% | 130% | 105% | – | – | 48%
14 | O=[N+]([O-])c1ccc(-c2nc(-c3ccc(F)cc3)c(-c3ccncc3)[nH]2)cc1 | 81% | 102% | 92% | – | – | 113% | 99% | 101% | 92% | 65% | 108% | 111% | 77% | 52% | 96% | 93% | 113% | 101% | 117% | 116%

— ChEMBL document CHEMBL2218924, “A broad activity screen in support of a chemogenomic map for kinase signalling research and drug discovery” (Biochem J, 2013)
